Sampled rows, rich in hits. Any-hit rate of the full collection: about 0.9%.
BLM helicase inh = blocks DNA unwinding by human BLM helicase; P54132; recombinant BLM DNA unwinding, fluorescence dequenching; Potency, µM (series often up to 56.1 µM), inactives show at the highest dose activity change, negative = inhibition, hits mostly inhibitors; 0.2% of 350,000 active; AID 2528;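 also: plate controls were vehicle for no effect and no enzyme for full effect; nearly all actives have a fitted effect of over 35% in size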
Target sequence (P54132 whole entry, looked up): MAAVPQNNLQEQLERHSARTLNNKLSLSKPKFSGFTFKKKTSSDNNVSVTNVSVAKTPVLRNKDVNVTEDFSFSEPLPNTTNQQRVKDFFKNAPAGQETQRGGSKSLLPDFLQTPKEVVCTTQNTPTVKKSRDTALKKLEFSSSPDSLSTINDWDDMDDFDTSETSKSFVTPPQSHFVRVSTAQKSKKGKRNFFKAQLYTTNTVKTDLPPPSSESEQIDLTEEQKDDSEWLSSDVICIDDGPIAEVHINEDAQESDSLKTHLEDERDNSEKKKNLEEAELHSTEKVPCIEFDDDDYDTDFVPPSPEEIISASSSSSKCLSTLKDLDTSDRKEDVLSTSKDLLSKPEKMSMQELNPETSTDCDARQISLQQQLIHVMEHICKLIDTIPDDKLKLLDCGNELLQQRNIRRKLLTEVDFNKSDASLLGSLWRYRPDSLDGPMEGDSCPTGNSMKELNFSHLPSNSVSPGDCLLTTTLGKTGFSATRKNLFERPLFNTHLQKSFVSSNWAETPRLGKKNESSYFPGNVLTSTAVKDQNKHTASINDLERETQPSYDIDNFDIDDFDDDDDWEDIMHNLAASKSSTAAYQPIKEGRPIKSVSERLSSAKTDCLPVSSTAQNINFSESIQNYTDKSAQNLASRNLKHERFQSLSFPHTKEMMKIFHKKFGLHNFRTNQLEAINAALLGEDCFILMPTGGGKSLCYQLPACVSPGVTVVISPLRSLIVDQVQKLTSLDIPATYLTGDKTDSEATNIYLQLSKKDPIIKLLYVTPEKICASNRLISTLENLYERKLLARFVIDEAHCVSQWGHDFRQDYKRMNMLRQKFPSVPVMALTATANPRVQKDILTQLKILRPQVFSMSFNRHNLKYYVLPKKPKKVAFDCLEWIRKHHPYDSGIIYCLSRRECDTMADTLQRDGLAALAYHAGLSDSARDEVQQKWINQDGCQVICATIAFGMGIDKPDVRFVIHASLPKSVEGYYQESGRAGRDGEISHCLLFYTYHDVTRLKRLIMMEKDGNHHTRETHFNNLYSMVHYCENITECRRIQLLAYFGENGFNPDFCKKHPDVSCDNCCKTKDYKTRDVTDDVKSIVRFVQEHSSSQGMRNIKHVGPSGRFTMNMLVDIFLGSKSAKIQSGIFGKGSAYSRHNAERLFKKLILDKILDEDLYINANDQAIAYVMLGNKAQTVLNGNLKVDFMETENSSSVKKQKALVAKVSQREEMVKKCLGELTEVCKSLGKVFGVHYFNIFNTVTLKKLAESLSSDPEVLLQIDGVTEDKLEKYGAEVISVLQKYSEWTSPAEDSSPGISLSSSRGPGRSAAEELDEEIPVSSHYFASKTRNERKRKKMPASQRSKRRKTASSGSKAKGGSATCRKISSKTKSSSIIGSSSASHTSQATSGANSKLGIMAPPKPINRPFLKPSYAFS
APEX1 inh = blocks human APE1 abasic DNA cleavage | recombinant APE1, TAMRA/BHQ-2 abasic DNA cleavage fluorescence | Potency, µM (top dose mostly 65.8 µM), for inactives: at the highest dose activity change, negative = inhibition, usual class: inhibitors | 0.35% of 350,000 active;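 also: plate controls were vehicle for no effect and reference inhibitor for full effect; nearly all actives have a fitted effect of over 55% in size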
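0.75 nM APE1 + cpd, 15 min RT; start w/ 50 nM TAMRA/BHQ-2 THF-abasic dsDNA; kinetic fluor 525/598 nm ×3 reads @60 s; Δ(read3−read1); normalized to DMSO and NSC13755 control wells.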
TRb SRC2 PPI = disrupts binding of human TR beta to SRC2. P10828. TRbeta-SRC2 peptide binding, fluorescence polarization; receptor liganded with 1 µM T3. Potency, µM (series often up to 106 µM), for inactives: at the highest dose activity change, negative = inhibition, hits mostly inhibitors. 0.065% of 280,000 active. AID 1469;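 also: plate controls were bound peptide for no effect and peptide without receptor for full effect; nearly all actives have a fitted effect of over 50% in size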
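Assay buffer: 20 mM Tris-HCl, 100 mM NaCl, 10% glycerol, 1 mM EDTA, 0.01% NP-40, 1 mM DTT, 1 uM T3, 5% DMSO; TRb LBD 0.6 uM, Texas Red SRC2 20 nM; FP after 5 hr.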
TexasRed fluor = counter-screen for TRb-SRC2 inhibitors: fluorescence interference; Potency, µM (doses to about 106 µM), inactives show at the top dose fluorescence change, negative = quenching; TRb/SRC2 Texas Red total fluorescence interference; AID 1479; 0.29% of 280,000 active; active = well fitted curve in either direction with a large enough effect; inconclusive = small, poorly fitted or top-dose-only effect
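Human TRβ ligand-binding domain (0.6 uM) and Texas Red SRC2 peptide (20 nM) in Tris buffer with 1 uM T3 and 5% DMSO were incubated with pinned compound for 5 hr at ambient temperature. Total fluorescence was computed as S + 2P (555/632 nm).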
RECQ1 inh-1 = RECQ1 (human) helicase inhibition | 0.54% of 240,000 active | P46063 | Potency, µM (series often up to 57.3 µM), inactives show at the highest dose activity, negative = inhibition, hits mostly inhibitors | RECQ1 DNA unwinding, red fluorescence kinetic read | AID 2549;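 also: plate controls were vehicle for no effect and no enzyme for full effect; nearly all actives have a fitted effect of over 30% in size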
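RECQ1T1 50 nM; forked duplex (20 bp + 30-nt ss tails) 200 nM, ATP 2 mM final; pH 8.0, 2 mM MgCl2, 2.5 ug/ml poly(dI-dC); 15 min compound preincubation; discontinuous kinetic read over 2 h at RT.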
GoLoco inh red = blocks human Gai1 binding to RGS12 GoLoco peptide, red readout; P63096; Potency, µM (top dose mostly 61.6 µM), for inactives: top-dose activity, negative = inhibition, actives largely listed as inhibitors; 0.44% of 230,000 active; Gai1:RGS12 GoLoco peptide FP, rhodamine, 10 min; AID 880; active = well fitted inhibition curve with a large enough effect, not every such curve was filed as active; inactive = no such curve, though single readings can be large or run the other way; also: nearly all actives have a fitted effect of over 30% in size
RECQ1 conf = confirmation of human RECQ1 helicase inhibitors. shares compounds with RECQ1 inh-1. RECQ1 helicase DNA unwinding, fluorescence. Potency, µM (titrated, usually from 229 µM), for the others: at the top dose activity change, negative = inhibition, hits mostly inhibitors. 28% of 610 active; also: nearly all actives have a fitted effect of over 45% in size
RECQ1 ADP FP = displaces ADP in a fluorescence polarization counter-screen for RECQ1 hits; shares compounds with RECQ1 inh-1; ADP fluorescence polarization displacement counterscreen; Potency, µM (series often up to 228 µM), for the others: at the top dose activity change, negative = inhibition, actives largely listed as inhibitors; 27% of 530 active; AID 2711; also: nearly all actives have a fitted effect of over 45% in size
RECQ1 inh-2 = confirmation of human RECQ1 helicase inhibitors; 15% of 1,100 active; Potency, µM (top dose mostly 119 µM), inactives show at the highest dose activity, negative = inhibition, actives largely listed as inhibitors; AID 504841; shares compounds with RECQ1 inh-1; recombinant RECQ1 DNA unwinding, red fluorescence; also: nearly all actives have a fitted effect of over 50% in size
Numbers without * were called inactive; i = inactive; ? = inconclusive; nt = no result given; [ ] = remark or other dose. Unless noted, calls follow the shape of the dose curve; as a rule, active = well fitted curve in the direction sought with a large enough effect; inconclusive = small, poorly fitted or top-dose-only effect, or another doubt; inactive = no such curve, though single readings can be large; an effect the other way counts as inactive or inconclusive. Unless noted, % is scaled to controls: 0 for no effect and ±100 for the full control effect; potency is read from the fitted curve at half-maximal effect.

SMILES	BLM helicase inh	APEX1 inh	TRb SRC2 PPI	TexasRed fluor	RECQ1 inh-1	GoLoco inh red	RECQ1 inh-2	others
COc1c(O)cccc1O	-7%	-4%	4%	0%	0%	-14%	nt
O=C(COc1cccnc1[N+](=O)[O-])c1ccc(Cl)s1	-24%	?	-19%	-16%	?	73%	?
Cc1nc(-c2ccccc2)sc1-c1ccc(SCC(=O)NCc2ccc(F)cc2)nn1	-16%	nt	-11%	-1%	nt	nt	nt
N#Cc1nonc1-c1ccccc1	nt	2%	nt	nt	nt	nt	nt
Cc1ccc(S(=O)(=O)NCCc2nnc3ccc(SCC(=O)Nc4ccc(OC(F)(F)F)cc4)nn23)cc1	0%	nt	4%	0%	nt	nt	nt
CC1CCCCC1NC(=S)NC(=O)c1ccccc1Br (stereo unspecified)	-9%	8%	-2%	-1%	40µM*	-4%	-13%
COc1ccc2[nH]c3c(C)c4ccncc4c(C)c3c2c1	42%	7.9µM*	-5%	-11%	22µM*	15%	7.9µM*
Cc1nc2ccn(Cc3cccnc3)c(=O)c2cc1C(=O)Nc1ccc(F)cc1F	-2%	nt	8%	0%	nt	nt	nt
Cc1cc(=O)n(Cc2ccc(F)cc2Cl)c2c1c(C)nn2C	-1%	nt	5%	2%	nt	nt	nt
Cc1cccc(C(=O)Nc2ccc(C(=O)/C=C/c3cccnc3)cc2)c1	-15%	3%	13%	0%	1.1µM*	7%	?	RECQ1 conf=-8%[114 µM]
O=C(NC1=C(Nc2ccc(Cl)cc2)C(=O)c2ccccc2C1=O)c1ccccc1	-7%	0%	-11%	19%	0%	-11%	nt
O=C(CC1C(=O)NCCN1Cc1ccc(-c2ccccc2)cc1)NCCOc1cccnc1 (stereo unspecified)	1%	-7%	-4%	-1%	?	-10%	-14%
Cc1ccccc1Nc1c(-c2ccsc2)nc2c(C)cccn12	-1%	nt	5%	-1%	nt	nt	nt
COc1cccc(NC(=O)Cn2cc(C(=O)c3ccc(C)cc3)c(=O)c3cc(OC)ccc32)c1	?	9%	1%	0%	nt	nt	nt
COc1ccc(-c2cc(=O)c3cc(O)ccc3o2)cc1	0%	1%	6%	-1%	?	-5%	-18%
CCCCCC1CCC(=O)O1 (stereo unspecified)	nt	nt	7%[201 µM]	-4%[201 µM]	nt	nt	nt
Cc1ccc(/C=C2/CNC/C(=C\c3ccc(C)cc3)C2=O)cc1	-11%	1%	-4%	5%	-7%	nt	nt
COc1ccccc1-n1c(SCC(=O)Nc2ccccc2C)nc(O)cc1=O	-16%	2%	0%	3%	10µM*	29%	-7%	RECQ1 conf=11%[114 µM];RECQ1 ADP FP=12%[91.9 µM]
N=C1/C(=C\c2ccc(-c3cc(Cl)cc(Cl)c3)o2)C(=O)N=C2SC=C(c3ccccc3)N12	0%	2%	-7%	0%	-4%	29%	nt
COc1ccc(/C=N/NC(=O)c2ccccc2O)cc1Cn1cc([N+](=O)[O-])cn1	-6%	-5%	-6%	-1%	5%	3%	nt
C#CCOCCOCCOCCNc1nc(N2CCN(C(=O)[C@H]([C@@H](C)O)n3cc(CCCCN)nn3)CC2)nc(N2CCN(C(=O)[C@H](Cc3ccc(O)cc3)n3cc(CCO)nn3)CC2)n1	-9%	3%	0%	0%	i	7%	nt
Clc1ccccc1-c1ccc2ncnc(NCc3cccs3)c2c1	nt	-6%	nt	nt	nt	nt	nt
Cc1ccc(CSC2=Nc3sccc3C3=NC(=O)CN23)cc1	-15%	12%	1%	-3%	32µM*	49%	-4%
CC(C)CC(NC(=O)C1CCC(C)CC1)C(=O)OCC(=O)c1ccc(Cl)cc1 (stereo unspecified)	-6%	nt	8%	-3%	nt	nt	nt
CNS(=O)(=O)c1ccc2nc(NC(=O)/C=C/c3ccco3)sc2c1	-4%	?	?	?	?	89%	-21%
SMILES	BLM helicase inh	APEX1 inh	TRb SRC2 PPI	TexasRed fluor	RECQ1 inh-1	GoLoco inh red	RECQ1 inh-2	others
Cc1ccc(S(=O)(=O)/N=C2/C=C(Sc3ncn[nH]3)C(=O)c3ccccc32)cc1	16µM*	-11%	28µM*	-16%	?	-31%	?
O=C(CSc1nnc(-c2ccco2)n1Cc1ccccc1)c1ccc(F)cc1	-13%	1%	4%	-5%	?	147%	-17%
COC(=O)c1cc2sccc2n1CC(=O)Nc1cc(Cl)ccc1OC	-10%	nt	-16%	?	nt	nt	nt
O=C(O)C1CSC(c2ccncc2)N1 (stereo unspecified)	3%	-3%	4%	1%	1%	-10%	nt
CCN1CCN(c2nc(Nc3ccc(NC(C)=O)cc3)nc(Nc3ccc(NC(C)=O)cc3)n2)CC1	18µM*	-4%	-4%	-4%	32µM*	5%	22µM*
COc1ccc(CN(C(=O)/C=C/c2ccco2)C2CCS(=O)(=O)C2)cc1 (stereo unspecified)	-24%	?	-4%	1%	?	5%	?
Cc1ccc(C(=O)Nc2nc(-c3cccnc3)cs2)o1	-4%	-5%	-5%	-2%	?	8%	-14%	RECQ1 conf=12%[114 µM];RECQ1 ADP FP=-4%[91.9 µM]
Cc1ccc(CN2CCCn3nc(C(=O)NCCc4ccccc4Cl)cc3C2=O)cc1	-1%	nt	0%	-1%	nt	nt	nt
COc1ccc(/C=C2\SC(=S)N(CC3CCCO3)C2=O)cc1 (stereo unspecified)	-12%	3%	2%	-4%	-16%	59%	nt

Assay outcomes as filed in PubChem BioAssay.
